# Shown are actives, neighbours in structure and some others; about 1% of the full set was active somewhere.
# gsp agonist: qHTS for Agonist of gsp, the Etiologic Mutation Responsible for Fibrous Dysplasia/McCune-Albright Syndrome: qHTS | gsp mutant cells, cAMP HTRF, 30 min | Potency, µM (doses to about 76.9 µM), actives largely listed as activators | 0.13% of 340,000 active; active = well fitted activation curve with a large enough effect; inconclusive = small, poorly fitted or top-dose-only effect, or another doubt; inactive = no such curve, though single readings can be large or run the other way; cell line not stated here;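 note: phosphodiesterase inhibitor Ro 20-1724 added with compounds to block cAMP breakdown; nearly all actives have a fitted effect of over 60% in size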
#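 Cells stably selected in G418 were plated at 2000/well, grown 16-24 hr, then given compounds in DMSO with the PDE inhibitor […] (300 uM solution added) for 30 min at 37C; cAMP was read by HTRF.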
# RXFP1 antag: qHTS Assay for Antagonists of the Relaxin Receptor RXFP1; HEK293-RXFP1, relaxin-stimulated cAMP HTRF, 30 min; active compounds read low; activity change, negative = inhibition, % at 57.5 µM; 0.59% of 350,000 active;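 active = activity change of -60% or lower, but not beyond a set lower limit; inconclusive = change between -60% and -40%, or beyond the set limit; inactive = change above -40%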
# Target sequence (Q9HBX9 whole entry, looked up): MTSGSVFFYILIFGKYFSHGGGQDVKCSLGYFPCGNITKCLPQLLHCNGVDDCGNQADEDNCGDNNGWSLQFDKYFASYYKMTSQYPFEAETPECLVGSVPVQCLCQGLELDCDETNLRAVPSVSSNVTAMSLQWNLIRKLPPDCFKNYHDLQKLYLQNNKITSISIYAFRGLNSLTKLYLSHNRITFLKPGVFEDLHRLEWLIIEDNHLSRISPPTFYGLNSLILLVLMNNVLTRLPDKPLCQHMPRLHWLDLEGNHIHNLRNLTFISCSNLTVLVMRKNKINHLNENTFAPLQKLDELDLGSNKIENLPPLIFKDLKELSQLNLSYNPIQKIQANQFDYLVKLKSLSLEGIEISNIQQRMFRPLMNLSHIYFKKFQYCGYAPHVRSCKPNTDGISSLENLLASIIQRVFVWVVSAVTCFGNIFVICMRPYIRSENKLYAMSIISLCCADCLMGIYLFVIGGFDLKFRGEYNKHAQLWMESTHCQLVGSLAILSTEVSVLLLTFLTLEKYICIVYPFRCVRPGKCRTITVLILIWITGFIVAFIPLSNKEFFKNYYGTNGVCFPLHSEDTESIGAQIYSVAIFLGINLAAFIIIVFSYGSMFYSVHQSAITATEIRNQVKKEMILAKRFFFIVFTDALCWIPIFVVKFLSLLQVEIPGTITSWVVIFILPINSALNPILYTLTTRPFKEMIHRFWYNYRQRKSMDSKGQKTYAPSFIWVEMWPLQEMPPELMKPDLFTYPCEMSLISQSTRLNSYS
# gsp antag: qHTS for Antagonists of gsp, the Etiologic Mutation Responsible for Fibrous Dysplasia/McCune-Albright Syndrome: qHTS; gsp-mutant cells, cAMP HTRF, 30 min; Potency, µM (doses to about 76.9 µM), most hits filed as inhibitors; 0.4% of 340,000 active; AID 624288, 2012; calls by dose curve; cell line not stated here;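 note: intracellular cAMP measured with PDE inhibitor Ro 20-1724 present during compound exposure; nearly all actives have a fitted effect of over 65% in size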
#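 Measurement of cellular cAMP by homogeneous time-resolved fluorescence following a 30 min compound exposure at 37C. The PDE inhibitor […] was present throughout; the assay buffer was DPBS with 0.05% BSA and 0.005% Tween 20.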
# RXFP1 ag: qHTS Assay for Agonists of the Relaxin Receptor RXFP1 | Relaxin receptor 1 (Homo sapiens), Q9HBX9 | HEK293T-RXFP1 cAMP TR-FRET, 30 min; response scale: percent of porcine relaxin response, buffer zero | Potency, µM (series often up to 57.5 µM), hits mostly activators | 0.3% of 370,000 active | AID 2676, 2010; active = well fitted activation curve with a large enough effect; inconclusive = small, poorly fitted or top-dose-only effect; note: nearly all actives have a fitted effect of over 60% in size
#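 cAMP rise read by TR-FRET after 30 min, 37C compound exposure (up to 58 uM) in RXFP1-transfected HEK293 cells with Ro 20174 present. EC50 from Hill-equation fits, with 29 nM porcine relaxin as 100% and buffer as basal.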
# TSHR antag: Antagonists of the Thyroid Stimulating Hormone Receptor: HTS campaign | 0.2% of 330,000 active | activity change, negative = inhibition, % at 11.5 µM | TSHR-expressing cells, TSH-stimulated cAMP HTRF, 2 h; active compounds read low | Thyrotropin receptor (Homo sapiens), P16473;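 active = activity change below a set negative limit, meaning inhibition stronger than a set level, cut at about -70% in these data; inconclusive = activity change between two set negative limits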
#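 Antagonism was scored as loss of TSH-driven cAMP in TSHR cells, stimulated with 4nM TSH (EC80) for 2 hours at 37 deg C and detected by homogeneous HTRF competition immunoassay.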
# Hits are given with their value; – = inactive; ? = inconclusive; · = no result shown; [ ] = remark or other dose.
SMILES,gsp agonist,RXFP1 antag,gsp antag,RXFP1 ag,TSHR antag
CCC(=O)NC(c1ccc([N+](=O)[O-])cc1)c1c(O)ccc2ccccc12 (stereo not given),–,–,?,–,–
CN(C)S(=O)(=O)c1ccc(Cl)c(C(=O)OCC(=O)NC(=O)NC2CCCC2)c1,–,–,1µM,–,–
Cc1ccc2cc3c(N)nn(C(=O)c4cccc(F)c4)c3nc2c1,·,–,·,–,·
CC(C)OC(=O)C(C(=O)C(F)(F)F)c1cc(NS(=O)(=O)c2ccc3ccccc3c2)c2ccccc2c1O (stereo not given),–,-85,–,–,–
O=S(=O)(c1ccc(Br)cc1)c1nnn2c1nc(NCc1ccc3c(c1)OCO3)c1sccc12,·,–,·,–,·
CC(=O)N1CCCC1c1nc2ccccc2n1Cc1cccc(Cl)c1 (stereo not given),·,·,·,–,·
Cc1cccc(S(=O)(=O)C(C#N)c2nc3ccccc3nc2N2CC(C)OC(C)C2)c1 (stereo not given),–,–,–,–,·
O=C(Nc1nc(-c2nc3ccccc3s2)cs1)C1COc2ccccc2O1 (stereo not given),11.2µM,·,–,–,–
CCC(=O)OCCNc1cc(SCCC(=O)OC)c2nonc2c1[N+](=O)[O-],?,–,–,–,–
COc1ccc(N2C(=O)CC(Sc3nnc(-c4ccccc4)o3)C2=O)cc1 (stereo not given),28µM,–,–,–,–
CCn1c(=O)cc(SCC(=O)NCCCN2CCC(C)CC2)c2ccccc21,?,–,–,–,–
Cc1cccc(C(=O)Nc2sc(C(=O)N3CCCC3)c(C)c2C#N)c1,–,–,32µM,–,–
NC(=O)c1nsc(C(=O)N(CC(=O)NC2CCCCC2)c2cccc(F)c2)c1N,–[15.4 µM],–,–,–,–
CCCCOc1ccc(/C=N/Nc2cc(N3CCOCC3)nc(C)n2)cc1,–,–,–,–,-117.9
COCCNC(=O)c1ccc2c(=O)n(CCc3ccccc3)c(SCC(=O)CC(=O)OC)nc2c1,·,·,·,–,·
CC(C)(C)c1ccc(C(=O)CC(Sc2ccc(Cl)cc2)C(=O)O)cc1 (stereo not given),–,-95.8,–,–,–
CCC(CC)C(=O)Nc1cccc(-c2nc3ccccc3s2)c1,·,·,·,–,·
CCOC(=O)C1C(=O)Oc2ccc3ccccc3c2C1C1CCOC1=O (stereo not given),–,·,50.1µM,–,–
CCOC(=O)c1c(C)[nH]c(-c2csc(N)n2)c1C,–[15.4 µM],–,·,–,–
CCc1ccc(NC(=O)C2CCN(c3cc(C)nc4c(-c5ccc(Cl)cc5)c(C)nn34)CC2)cc1,·,·,·,–,·
COc1cccc(CNC(=O)C(=O)NCC(c2cccs2)S(=O)(=O)c2cccs2)c1 (stereo not given),·,·,·,–,·
O=C1C2CCCN2C(c2ccc(Br)cc2)N1c1ccc(F)cc1 (stereo not given),–,·,50µM,–,–
O=C(CSc1nc2c([nH]c3ccccc32)c(=O)n1-c1ccc(Cl)cc1)N1CCCCCC1,·,·,·,–,·
O=C(Oc1ccc(N(C(=O)c2ccncc2)S(=O)(=O)c2ccc(F)cc2)cc1)c1ccncc1,–,-90,–,–,–
O=C(Nc1ccncc1)c1cn(-c2ccccc2)nc1-c1cccs1,–,–,?,–,-75
SMILES,gsp agonist,RXFP1 antag,gsp antag,RXFP1 ag,TSHR antag
COc1ccc(C)cc1NS(=O)(=O)c1ccc2oc(=O)c3ncn(C)c3c2c1,·,–,·,–,·
Cc1ccc2cccc(NC(=O)C(C)(C)Oc3ccc(Br)cc3)c2n1,·,·,·,–,·
Cc1ccc(S(=O)(=O)N(C)CC(=O)Nc2cc(C)ccn2)cc1,–[15.4 µM],-82.8,–,–,–
S=c1[nH]nc(-c2ccccc2)c2ccccc12,?,-84.2,–,–,–
O=C(COC(=O)COc1ccc(Cl)cc1)NCCNC(=O)COC(=O)COc1ccc(Cl)cc1,–[15.4 µM],-72.5,–,–,–
CCc1ccc(CCOc2ccc(CC3SC(=O)NC3=O)cc2)nc1 (stereo not given),·,?,–,·,·
